Bioassay records from PubChem.
This is a sample that favours compounds with a hit; in the whole collection about 21% have one here.
SARS PLP yeast – blocks SARS-CoV papain-like protease in a yeast assay; S. cerevisiae expressing SARS-CoV PLpro, growth rescue; Potency, µM (top dose mostly 32.9 µM), for the others: at the top dose activity, positive = growth rescue, most hits filed as activators; hit rate 0.19% among 330,000; note: potency is the fitted concentration of half-maximal effect; 0% is about no effect; nearly all actives have a fitted effect of over 55% in size
NS1 inh – influenza NS1 inhibition | Potency, µM (series often up to 46.1 µM), for the others: top-dose activity, positive = more growth | hit rate 0.4% among 270,000; note: potency is the fitted concentration of half-maximal effect; actives are rising curves; nearly all actives have a fitted effect of over 50% in size
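Recovery from NS1-induced slow growth read by OD600 in budding yeast switched to galactose assay medium (pH 6.0, -URA) at 1:100 dilution. Compound 23 nl per well; the matching strain lacking NS1 serves as control.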
Pf growth 96h – P. falciparum growth inhibition at 96 hours; P. falciparum luciferase reporter growth, 96 h; Potency, µM (titrated, usually from 28.7 µM), inactives show top-dose activity change, negative = inhibition, hits mostly inhibitors; hit rate 6.9% among 320,000; active = well fitted inhibition curve with a large enough effect; inconclusive = small, poorly fitted or top-dose-only effect, or another doubt; inactive = no such curve, though single readings can be large or run the other way; note: potency is the fitted concentration of half-maximal effect; % is set by controls: 0 for no effect and ±100 for the full control effect
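Infected RBCs, 2% Hct / 0.05% parasitemia final; luciferase-reporter P. falciparum; cpd 96 h, 37 C, 5% CO2; luciferase detection reagent; luminescence.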
Cycloheximide cs – affects cycloheximide protein synthesis inhibition readout, counter-screen | cell reporter, cycloheximide protein synthesis inhibition counterscreen | max response, % | hit rate 12% among 300,000; in the data active = max response mostly above about 13%, no sharp cut-off; inactive = mostly below about 14%; note: read at 38.3 µM for the half of the compounds with a filed dose; 0% is about no effect
Pf growth 48h – inhibits P. falciparum growth in the first generation, 48 h. P. falciparum luciferase growth in erythrocytes, 48 h. Potency, µM (doses to about 28.7 µM), without a hit: at the top dose activity change, negative = inhibition, usual class: inhibitors. hit rate 5.9% among 310,000. AID 504832; active = well fitted inhibition curve with a large enough effect; inconclusive = small, poorly fitted or top-dose-only effect, or another doubt; inactive = no such curve, though single readings can be large or run the other way; note: potency is the fitted concentration of half-maximal effect; % is set by controls: 0 for no effect and ±100 for the full control effect
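Firefly luciferase activity from engineered P. falciparum reports growth; inhibitors lower the luminescent signal. Cultures contained 2% hematocrit erythrocytes at 0.1% final parasitemia.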
Shiga inhibitor – blocks Shiga toxin action in Vero cells; Vero cells, Shiga toxin protein synthesis inhibition reporter; inhibition, % at 38.7 µM; hit rate 9.2% among 290,000; in the data active = inhibition mostly above about 28%, no sharp cut-off; inactive = mostly below about 43%; note: 0% is about no effect
* marks the source's active call; other numbers are inactive results; ? = inconclusive; . = no result shown; [ ] = remark or other dose. Unless noted, calls come from the whole dose curve.

SMILES	SARS PLP yeast	NS1 inh	Pf growth 96h	Cycloheximide cs	Pf growth 48h	Shiga inhibitor
CCC1=NN(C(=O)CCc2ccc3c(c2)OCO3)C(O)(C(F)(F)F)C1 (centres undefined)	4%	3%	-9%	-1	0%	5
COc1ccc(C(=O)NCC(=O)N/N=C/c2ccco2)cc1OC	1%	14%	12%	6	13%	-4
COc1ccc(OC)c(S(=O)(=O)N2CCN(c3ccccn3)CC2)c1	-2%	-37%	-24%	-6	-3%	12
OC(COc1ccc(Cl)cc1)CN1C2=NCCCN2c2ccccc21 (centres undefined)	-5%	3%	?	-7	5.2µM*	-17
CNC(=O)COc1ccc(C=O)cc1OC	5%	-5%	4%	-1	-9%	-6
COc1ccccc1/C=N/NC(=O)CNC(=O)c1ccccc1	0%	-3%	13%	1	0%	27
CO[C@]1(NC(=O)C2SC(=C(C(N)=O)C(=O)O)S2)C(=O)N2C(C(=O)O)=C(CSc3nnnn3C)CS[C@H]21 (some centres undefined)	.	.	-2%[12.8 µM]	.	1%[12.8 µM]	.
COC(=O)[C@]1(Cc2ccccc2)N[C@H](c2ccc(-c3ccc(F)cc3)cc2)[C@@H]2C(=O)N(C)C(=O)[C@@H]21	-2%	.	13µM*	.	?	.
CCOC(=O)C1CCN(C(=S)Nc2ccc(CC)cc2)CC1	23%	.	?	43*	50%	54
COc1cc(NC(=O)c2[nH]c(C)c(C(C)=O)c2C)cc(OC)c1OC	3%	?	-5%	-3	3%	-3
Cc1csc2nc(O)c(C(=O)NCC3CCCO3)c(=O)n12 (centres undefined)	7%	.	-4%	.	?	.
COc1cc2c(cc1NC(=O)COC(=O)[C@@H](NS(=O)(=O)c1ccccc1)C(C)C)oc1ccccc12	1%	-16%	53%	11*	14%	56*
C=C[C@@H]1c2cccc(C)c2N(S(=O)(=O)c2ccc(C)cc2)[C@H](c2ccc(OC(C)=O)cc2)C1(C#N)C#N	1%	.	.	.	.	.
O=C(c1cc(-c2ccc(O)cc2)on1)N1CCCCCC1	-5%	-6%	-1%	34*	114%	61*
Cc1cc(NCCN2CCOCC2)n2ncc(-c3ccc(Cl)cc3)c2n1	.	8%	.	.	.	.
COc1ccc(-c2csc(CCn3nc(C)cc3C)n2)cc1OC	-7%	3%	0%	15	-18%	-3
O=C(Cn1c2ccccc2c(=O)c2ccccc21)Nc1ccccc1F	12%	8%	?	9	?	-9
Cc1ccc(NS(=O)(=O)c2cccc(C(=O)N3CCCCCC3)c2)cc1	-2%	.	-5%	.	0%	.
CCCCCCCCCCCCC/C=C/C(O)C(COP(=O)(O)OCCN)NC(=O)CCCCCCCCCCCCCCCCC (centres undefined)	.	.	.	-4	.	0
O=C(NCc1ccc(Cl)cc1Cl)C1CCN(S(=O)(=O)c2ccc3c(c2)OCCCO3)CC1	-8%	-11%	?	19*	-2%	15
CN1CCC(=NNC(=O)CSc2ccc(Cl)cc2)CC1	0%	1%	116%	-3	51%	-6
COC(=O)c1cc(-c2cc(OC)ccc2OC)nc2c1c(=O)n(C)c(=O)n2Cc1ccccc1	0%	-42%	2.1µM*	5	?	-6
Cc1cc(/C(N)=N/OC(=O)Nc2ccccc2)no1	1%	-5%	55%	24*	59%	42*
Cc1cc(C)cc(-n2c(O)c(C=Nc3ccc(N4CCOCC4)cc3)c(=O)[nH]c2=S)c1	-6%	21%	25%	-1	-3%	-7
COc1cc(OC)c(C2N(c3cc(C)on3)C(=O)C3CCCN32)cc1OC (centres undefined)	-4%	2%	4.7µM*	-2	3%	-26
O=C1CCCc2[nH]c3cccc(/C(=C/c4ccccc4)c4ccccc4)c3c21	2%	14%	12µM*	-3	-16%	1
c1ccc(-c2nccnc2-c2ccccc2)cc1	-2%	-48%	90%	13	?	2
O=C(Nc1nc2c(F)cc(F)cc2s1)C1CC1	-1%	-31%	83%	44*	86%	85*
COc1ccc(O)c(/C=C(\C#N)C(=O)Nc2ccccn2)c1	1%	-5%	40%	26*	31%	53*
CCOC(=O)c1c(C)nc(C)c(C(=O)OCC)c1-c1ccc(Br)cc1	29%	-14%	13µM*	-1	-23%	-4
